The results in this text go back to PubChem BioAssay AID687010 (National Center for Advancing Translational Sciences (NCATS), 2013).

The source made the active and inactive calls.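 How the source made its calls: active means a significant rise in survival of treated spinal muscular atrophy model mice compared with vehicle-treated controls; inactive means no significant rise in survival.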

This assay can be described thus: Extended Characterization of SMN2 Inhibitors: Survival Studies. Conditions: SMNdelta7 SMA mice, 50 mg/kg i.p. twice daily. The text has this: Spinal muscular atrophy (SMA) is caused by insufficient levels of the survival motor neuron protein SMN. The SMN locus on chromosome 5q13 contains two inverted copies of SMN called SMN1 and SMN2 which are 99% identical at the amino acid level. SMN1 is a fully functional protein and SMN2 skips exon 7 90% of the time. Skipping of exon 7 produces non-functional protein product. 10% of the SMN2 protein includes exon 7 and is fully functional. In the SMA disease state, mutations in the SMN1 locus are the cause of the disease state. Because only 10% of SMN2 is of the fully functional form, it is not sufficient to overcome the deficiency produced by the loss of the SMN1 product. A therapy that either increase the amount of SMN2 product made or to increase the inclusion of exon 7 has been proposed for the treatment of SMA. We have previously filed a probe report and have now done further SAR and further characterized the resulting compounds in mice studies. […]
Studies were approved by the National Institute of Neurological […] and Stroke Animal Care Committee and performed in accordance with the National Institutes of Health Guide for the Care and Use of Laboratory Animals. […] For survival studies, litters were maintained and kept with the mother until P21, after which if any SMA pups survived they were weaned and continued to be monitored.
In the case of `O=C(O)C1CCN(c2ncc(-c3ccc4c(c3)OCCCO4)s2)CC1`, the outcome was “active; yes”.
